Data published in the supplement of paper PMC8728848.
This excerpt belongs to a sample that is enriched for the strongest signals.

Legend:
Assay in all cases: glycan array binding signal (z-score within array); higher = stronger binding
Conditions in all cases: glycan notation: IUPAC condensed, linker removed
[1] = target: Fuc(a1-2)[Gal(a1-3)]Gal(b1-4)GlcNAc
Procedure, shortened: (§1)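 Columns mapping to the same glycan were averaged after glycan names were converted to IUPAC-condensed notation. The data come from 3228 arrays in the Consortium for Functional Glycomics database, limited to those with an available protein sequence. Binding is reported as a within-array Z-score averaged across arrays of one protein sequence and across linkers.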

Gal(a1-4)Gal(b1-4)GlcNAc = target: Gal(a1-4)Gal(b1-4)GlcNAc
Procedure, shortened: as §1

[2] = target: Gal(b1-3)GalNAc(b1-4)Gal(b1-4)Glc
Procedure, shortened: as §1

[3] = target: Gal(b1-3)[Neu5Ac(a2-6)]GalNAc
Procedure, shortened: as §1

[4] = target: Gal(b1-4)GlcNAc(b1-3)Gal(b1-4)GlcNAc
Procedure, shortened: as §1

Gal3S(b1-4)GlcNAc = target: Gal3S(b1-4)GlcNAc
Procedure, shortened: as §1

GalNAc(a1-3)Gal = target: GalNAc(a1-3)Gal
Procedure, shortened: as §1

GalNAc(b1-3)GalNAc = target: GalNAc(b1-3)GalNAc
Procedure, shortened: as §1

GlcNAc(b1-3)Gal = target: GlcNAc(b1-3)Gal
Procedure, shortened: as §1

Kdn(a2-3)Gal(b1-4)GlcNAc = target: Kdn(a2-3)Gal(b1-4)GlcNAc
Procedure, shortened: as §1

[5] = target: Man(a1-2)Man(a1-3)[Man(a1-2)Man(a1-6)]Man(a1-6)[Man(a1-3)[Man(a1-6)]Man(a1-6)]Man(b1-4)GlcNAc(b1-4)GlcNAc
Procedure, shortened: as §1

[6] = target: Man(a1-2)Man(a1-6)[Man(a1-3)]Man(a1-6)[Man(a1-2)Man(a1-2)Man(a1-3)]Man(b1-4)GlcNAc(b1-4)GlcNAc
Procedure, shortened: as §1

Man(a1-3)[Man(a1-6)]Man = target: Man(a1-3)[Man(a1-6)]Man
Procedure, shortened: as §1

[7] = target: Neu5Ac(a2-3)Gal(b1-3)[Neu5Ac(a2-3)Gal(b1-4)]GlcNAc
Procedure, shortened: as §1

Neu5Ac(a2-8)Neu5Ac = target: Neu5Ac(a2-8)Neu5Ac
Procedure, shortened: as §1

[8] = target: Neu5Ac(a2-8)Neu5Ac(a2-3)[GalNAc(b1-4)]Gal(b1-4)Glc
Procedure, shortened: as §1

[9] = target: Neu5Gc(a2-3)Gal(b1-3)GlcNAc
Procedure, shortened: as §1

[10] = target: Fuc(a1-2)[Gal(a1-3)]Gal(b1-4)GlcNAc(b1-3)GalNAc
Procedure, shortened: as §1

[11] = target: Gal(a1-3)Gal(b1-3)GlcNAc(b1-3)GalNAc
Procedure, shortened: as §1

Gal(a1-4)Gal(b1-4)Glc = target: Gal(a1-4)Gal(b1-4)Glc
Procedure, shortened: as §1

Gal(a1-6)Glc = target: Gal(a1-6)Glc
Procedure, shortened: as §1

[12] = target: Gal(b1-3)GlcNAc(a1-6)Gal(b1-4)GlcNAc
Procedure, shortened: as §1

[13] = target: Gal(b1-3)GlcNAc(b1-2)Man(a1-3)[Gal(b1-3)GlcNAc(b1-2)Man(a1-6)]Man(b1-4)GlcNAc(b1-4)GlcNAc
Procedure, shortened: as §1

[14] = target: Gal(b1-3)GlcNAc(b1-3)GalNAc
Procedure, shortened: as §1

[15] = target: Gal(b1-3)[Fuc(a1-4)]GlcNAc(b1-3)Gal(b1-4)[Fuc(a1-3)]GlcNAc
Procedure, shortened: as §1

[16] = target: Gal(b1-3)[GlcNAc(b1-6)]GalNAc
Procedure, shortened: as §1

[17] = target: Gal(b1-4)GlcNAc(b1-2)Man(a1-3)Man(b1-4)GlcNAc(b1-4)GlcNAc
Procedure, shortened: as §1

[18] = target: Gal(b1-4)GlcNAc(b1-2)Man(a1-3)[Gal(b1-4)GlcNAc(b1-2)Man(a1-6)]Man(b1-4)GlcNAc(b1-4)GlcNAc
Procedure, shortened: as §1

[19] = target: Gal(b1-4)GlcNAc(b1-2)Man(a1-3)[Gal(b1-4)GlcNAc(b1-2)Man(a1-6)]Man(b1-4)GlcNAc(b1-4)[Fuc(a1-6)]GlcNAc
Procedure, shortened: as §1

[20] = target: Gal(b1-4)GlcNAc(b1-2)Man(a1-3)[Gal(b1-4)GlcNAc(b1-2)][GlcNAc(b1-4)]Man(b1-4)GlcNAc(b1-4)GlcNAc
Procedure, shortened: as §1

[21] = target: Gal(b1-4)GlcNAc(b1-2)Man(a1-3)[GlcNAc(b1-2)Man(a1-6)]Man(b1-4)GlcNAc(b1-4)GlcNAc
Procedure, shortened: as §1

[22] = target: Gal(b1-4)GlcNAc(b1-2)Man(a1-3)[Man(a1-6)]Man(b1-4)GlcNAc(b1-4)GlcNAc
Procedure, shortened: as §1

Gal3S6S(b1-4)GlcNAc6S = target: Gal3S6S(b1-4)GlcNAc6S
Procedure, shortened: as §1

Gal6S(b1-4)GlcNAc = target: Gal6S(b1-4)GlcNAc
Procedure, shortened: as §1

GalNAc(b1-6)GalNAc = target: GalNAc(b1-6)GalNAc
Procedure, shortened: as §1

Glc(a1-6)Glc(a1-6)Glc = target: Glc(a1-6)Glc(a1-6)Glc
Procedure, shortened: as §1

GlcA(b1-3)Gal = target: GlcA(b1-3)Gal
Procedure, shortened: as §1

GlcNAc(b1-4)GlcNAc = target: GlcNAc(b1-4)GlcNAc
Procedure, shortened: as §1

[23] = target: GlcNAc6S(b1-3)Gal(b1-4)GlcNAc
Procedure, shortened: as §1

[24] = target: Man(a1-2)Man(a1-2)Man(a1-6)[Man(a1-3)]Man
Procedure, shortened: as §1

[25] = target: Man(a1-2)Man(a1-3)[Man(a1-2)Man(a1-6)]Man(a1-6)[Man(a1-2)Man(a1-2)Man(a1-3)]Man
Procedure, shortened: as §1

Man(b1-4)GlcNAc = target: Man(b1-4)GlcNAc
Procedure, shortened: as §1

Neu5Ac(a2-3)GalNAc = target: Neu5Ac(a2-3)GalNAc
Procedure, shortened: as §1

[26] = target: Neu5Ac(a2-6)Gal(b1-4)GlcNAc(b1-2)Man(a1-3)[Man(a1-6)]Man(b1-4)GlcNAc(b1-4)GlcNAc
Procedure, shortened: as §1

[27] = target: Neu5Ac(a2-6)Gal(b1-4)GlcNAc(b1-2)Man(a1-6)[Gal(b1-4)GlcNAc(b1-2)Man(a1-3)]Man(b1-4)GlcNAc(b1-4)GlcNAc
Procedure, shortened: as §1

[28] = target: Neu5Ac(a2-6)Gal(b1-4)GlcNAc(b1-2)Man(a1-6)[GlcNAc(b1-2)Man(a1-3)]Man(b1-4)GlcNAc(b1-4)GlcNAc
Procedure, shortened: as §1

B1: IRP60A (Homo sapiens), Q9UGN4 (protein)
chain: MWLPWALLLLWVPGCFALSKCRTVAGPVGGSLSVQCPYEKEHRTLNKYWCRPPQIFLCDKIVETKGSAGKRNGRVSIRDSPANLSFTVTLENLTEEDAGTYWCGVDTPWLRDFHDPVVEVEVSVFPASTSMTPASITAAKTSTITTAFPPVSSTTLFAVGATHSASIQEETEEVVNSQLPLLLSLLALLLLLLVGASLLAWRMFQKWIKAGDHSELSQNPKQAATQSELHYANLELLMWPLQEKPAPPREVEVEYSTVASPREELHYASVVFDSNTNRIAAQRPREEEPDSDYSVIRKT
[1]
  glycan array binding signal (z-score): -0.266
Gal(a1-4)Gal(b1-4)GlcNAc
  glycan array binding signal (z-score): -0.116
[2]
  glycan array binding signal (z-score): -0.487
[3]
  glycan array binding signal (z-score): -0.296
[4]
  glycan array binding signal (z-score): -0.308
Gal3S(b1-4)GlcNAc
  glycan array binding signal (z-score): 0.268
GalNAc(a1-3)Gal
  glycan array binding signal (z-score): 6.44
GalNAc(b1-3)GalNAc
  glycan array binding signal (z-score): 0.467
GlcNAc(b1-3)Gal
  glycan array binding signal (z-score): -0.069
Kdn(a2-3)Gal(b1-4)GlcNAc
  glycan array binding signal (z-score): -0.156
[5]
  glycan array binding signal (z-score): -0.396
[6]
  glycan array binding signal (z-score): -0.395
Man(a1-3)[Man(a1-6)]Man
  glycan array binding signal (z-score): 8.07
[7]
  glycan array binding signal (z-score): -0.378
Neu5Ac(a2-8)Neu5Ac
  glycan array binding signal (z-score): 5.86
[8]
  glycan array binding signal (z-score): -0.404
[9]
  glycan array binding signal (z-score): -0.502

B2: ASAL (Allium sativum), P83886 (protein)
chain: MGRTTSSPKAMMRIATVAAILTILASTCMARNVLTNGEGLYAGQSLDVEQYKFIMQDDCNLVLYEYSTPIWASNTGVTGKNGCRAVMQRDGNFVVYDVNGRPVWASNSVRGNGNYILVLQKDRNVVIYGSDIWSTGTYRRSVGGAVVMAMNGTVDGGSVIGPVVVNQNVTAAIRKVGTGAA
[10]
  glycan array binding signal (z-score): -0.201
[11]
  glycan array binding signal (z-score): -0.206
Gal(a1-4)Gal(b1-4)Glc
  glycan array binding signal (z-score): -0.282
Gal(a1-6)Glc
  glycan array binding signal (z-score): -0.285
[12]
  glycan array binding signal (z-score): -0.252
[13]
  glycan array binding signal (z-score): -0.113
[14]
  glycan array binding signal (z-score): -0.178
[15]
  glycan array binding signal (z-score): -0.218
[16]
  glycan array binding signal (z-score): -0.267
[17]
  glycan array binding signal (z-score): 6.55
[18]
  glycan array binding signal (z-score): 5.54
[19]
  glycan array binding signal (z-score): 7.04
[20]
  glycan array binding signal (z-score): -0.228
[21]
  glycan array binding signal (z-score): 5.91
[22]
  glycan array binding signal (z-score): 7.21
Gal3S6S(b1-4)GlcNAc6S
  glycan array binding signal (z-score): -0.238
Gal6S(b1-4)GlcNAc
  glycan array binding signal (z-score): -0.193
GalNAc(b1-6)GalNAc
  glycan array binding signal (z-score): -0.24
Glc(a1-6)Glc(a1-6)Glc
  glycan array binding signal (z-score): -0.234
GlcA(b1-3)Gal
  glycan array binding signal (z-score): 5.39
GlcNAc(b1-3)Gal
  glycan array binding signal (z-score): -0.3
GlcNAc(b1-4)GlcNAc
  glycan array binding signal (z-score): -0.252
[23]
  glycan array binding signal (z-score): -0.065
[24]
  glycan array binding signal (z-score): 2.53
[25]
  glycan array binding signal (z-score): 4.09
Man(b1-4)GlcNAc
  glycan array binding signal (z-score): -0.236
Neu5Ac(a2-3)GalNAc
  glycan array binding signal (z-score): -0.276
[26]
  glycan array binding signal (z-score): 0.085
[27]
  glycan array binding signal (z-score): 4.59
[28]
  glycan array binding signal (z-score): 5.01
